Tau fil binding: qHTS Assay for Tau Filament Binding; Potency, µM (highest dose often 57.1 µM), for the others: top-dose activity change, negative = inhibition; Microtubule-associated protein tau (Homo sapiens), P10636; 71,000 compounds, 2% hits; recombinant tau filaments, thioflavin S fluorescence, 15 h; filaments grown with octadecylsulfate alongside compound;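 further: actives lower thioflavin S fluorescence by blocking filaments or displacing dye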
Target sequence (P10636 whole entry, looked up): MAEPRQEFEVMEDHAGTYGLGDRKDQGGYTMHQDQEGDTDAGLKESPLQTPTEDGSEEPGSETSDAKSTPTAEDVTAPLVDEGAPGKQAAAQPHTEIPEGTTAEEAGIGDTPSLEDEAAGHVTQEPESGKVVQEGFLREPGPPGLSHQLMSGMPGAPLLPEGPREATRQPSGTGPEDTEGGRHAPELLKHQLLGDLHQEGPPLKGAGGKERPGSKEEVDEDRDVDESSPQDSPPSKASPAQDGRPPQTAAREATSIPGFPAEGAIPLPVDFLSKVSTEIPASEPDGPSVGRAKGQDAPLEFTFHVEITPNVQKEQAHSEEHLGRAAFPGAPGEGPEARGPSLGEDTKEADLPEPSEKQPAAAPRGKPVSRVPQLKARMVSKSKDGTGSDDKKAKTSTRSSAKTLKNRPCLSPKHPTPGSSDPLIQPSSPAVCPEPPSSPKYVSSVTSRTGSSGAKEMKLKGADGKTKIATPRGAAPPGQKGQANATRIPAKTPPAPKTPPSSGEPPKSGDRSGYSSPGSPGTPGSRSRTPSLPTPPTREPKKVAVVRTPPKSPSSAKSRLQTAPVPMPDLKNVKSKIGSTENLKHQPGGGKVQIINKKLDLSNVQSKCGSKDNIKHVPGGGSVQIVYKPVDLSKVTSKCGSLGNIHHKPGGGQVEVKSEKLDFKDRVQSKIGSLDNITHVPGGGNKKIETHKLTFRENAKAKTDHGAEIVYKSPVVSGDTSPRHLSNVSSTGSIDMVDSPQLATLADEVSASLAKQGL
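His-tagged recombinant human tau (exons 2, 3, 10; 1 uM final) fibrillized with 30 uM sodium octadecylsulfate, 15 h at 37 C, in pH 7.4 HEPES buffer with 10 uM thioflavine S and 5 mM DTT. Reduced ThS fluorescence (450/510 nm) marks activity.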
Luciferase inh: qHTS Assay for Inhibitors of Firefly Luciferase. Luciferin 4-monooxygenase (Photinus pyralis), P08659. purified firefly luciferase, luminescence, 8 min. Potency, µM (titrated, usually from 57.1 µM), without a hit: top-dose activity change, negative = inhibition, usual class: inhibitors. 72,000 compounds, 2.2% hits; further: nearly all actives have a fitted effect of over 40% in size
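Luminescence read-out after 8 min at room temperature; enzyme reaction used luciferin plus 10 uM ATP (linear range) in imidazole buffer pH 7.2 with KCl, MgCl2, Tween 20 and BSA. Each sample was run as a titration.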
ALOX15 inhib: qHTS Assay for Inhibitors of 15-hLO (15-human lipoxygenase). purified 15hLO-1, xylenol orange hydroperoxide absorbance. Potency, µM (highest dose often 57.1 µM), inactives show at the top dose activity change, negative = inhibition, most hits filed as inhibitors. 74,000 compounds, 1.4% hits. AID 887, 2007; further: nearly all actives have a fitted effect of over 55% in size
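Readout: Fe(III)-xylenol orange absorbance, 573-to-405 nm ratio as reaction progress. Enzyme 40 nM purified human 15hLO-1, substrate 50 uM arachidonic acid, 6 min RT after 15 min compound preincubation; Hepes pH 7.5 buffer with Triton X-100.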
Bst PK mod: Pyruvate Kinase. purified pyruvate kinase, luminescence ATP production; ribose 5-phosphate activator present at AC10. Potency, µM. 51,000 compounds, 1.2% hits; in the data active means potency below about 11 µM; inconclusive means mostly about 12 µM to 25 µM;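 the screen sought inhibitors and activators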;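 further: scaled between full activation by ribose 5 phosphate and full inhibition by luteolin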
ERK AVP inh: qHTS Assay for Inhibitors of the ERK Signaling Pathway using a Homogeneous Screening Assay. HEK293-V1b, vasopressin-stimulated pERK AlphaScreen. Potency, µM (titrated, usually from 57.5 µM), for inactives: at the highest dose activity, negative = inhibition, usual class: inhibitors. 72,000 compounds, 0.99% hits. AID 995, 2007; further: nearly all actives have a fitted effect of over 55% in size
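HEK293 cells stably expressing V1b receptor, seeded overnight in 1% FBS, were treated with compounds for 30 min at 37C, then stimulated 5 min with 25 nM vasopressin; phospho-ERK read by AlphaScreen SureFire after lysis.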
Hsp90 Hop PPI: qHTS Assay for Disrupters of an Hsp90 Co-Chaperone Interaction; Hsp90 C-terminal peptide / TPR2A (Hop) interaction, human; AlphaScreen TPR2A-His6 binding biotin-Hsp90 C-terminal peptide; Potency, µM (doses to about 57 µM), for the others: at the highest dose activity change, negative = inhibition; 71,000 compounds, 0.44% hits; active means well fitted curve in either direction with a large enough effect; inconclusive means small, poorly fitted or top-dose-only effect, or another doubt
* marks the source's active call; other numbers are inactive results; [ ] = dose if it differs, or a comment. Rows were chosen to be rich in hits. Some 6.1% of all compounds tested hit in one or more screens of this group. Unless noted, the call rests on the fitted dose curve; in most records, active means well fitted curve in the direction sought with a large enough effect; inconclusive means small, poorly fitted or top-dose-only effect, or another doubt; inactive means no such curve, though single readings can be large; an effect the other way counts as inactive or inconclusive. Unless noted, on the % scale 0 is the no-effect control and ±100 the full control effect; potency means the concentration at half of the fitted maximal effect.

For c1ccc(CNc2ccnc(-c3cccnc3)n2)cc1 the results were Tau fil binding -8%, Luciferase inh 0%[2.29 µM], ALOX15 inhib -27%, ERK AVP inh -25% and Hsp90 Hop PPI 0%.
For O=c1c2ccccc2nnn1CSc1nnc(-c2cccnc2)n1-c1ccccc1F the results were Tau fil binding 22%, Luciferase inh 0%, ALOX15 inhib 1%, Bst PK mod >57, ERK AVP inh 3% and Hsp90 Hop PPI -4%.
O=C(Nc1cccc(-c2nc3ncccc3o2)c1)c1cc2ccccc2o1 was read as Tau fil binding inactive, Luciferase inh 16µM*, ALOX15 inhib -17%, ERK AVP inh -9% and Hsp90 Hop PPI -2%.
For CCCc1nc2sc3ccccc3c(=O)c2c(=O)n1Cc1ccco1 the results were Tau fil binding 16µM*, Luciferase inh 1%, ALOX15 inhib -19%, ERK AVP inh -7% and Hsp90 Hop PPI -4%.
CC(C)(C)C1CCC2(CC1)C(C#N)=C(SCC(=O)NC1CCCCC1)NC(=O)C2C#N (stereo not given) was read as Tau fil binding 13µM*, Luciferase inh 0%, ALOX15 inhib -10%, Bst PK mod >57, ERK AVP inh 15% and Hsp90 Hop PPI -5%.
Screening COc1ccc(-c2cc(=O)c3c(O)c(OC)c(OC)c(OC)c3o2)cc1OC returned ALOX15 inhib -6% and ERK AVP inh inconclusive.
`O=C(Nc1cccnc1)c1cccc(S(=O)(=O)N2CCOCC2)c1` gave Tau fil binding -12%, Luciferase inh 3%, ALOX15 inhib 4%, Bst PK mod >57, ERK AVP inh -29% and Hsp90 Hop PPI -2%.
`c1ccc(-c2cc(-c3nc(-c4ccccn4)no3)c3ccccc3n2)cc1` gave Tau fil binding inconclusive, Luciferase inh -5%, ALOX15 inhib 3%, ERK AVP inh inconclusive and Hsp90 Hop PPI 10%.
For Nc1nc(SC/C=C\c2ccccc2)c2[nH]cnc2n1 the results were Tau fil binding 24%[11.4 µM], Luciferase inh 0%[11.4 µM], ALOX15 inhib 8%[11.4 µM], ERK AVP inh 10%[11.5 µM] and Hsp90 Hop PPI 1%[11 µM].
Screening COc1ccc2c(c1)N(CC[C@H]1CCCCN1C)c1ccccc1S2 returned Tau fil binding 2.5µM*, Luciferase inh 2%[11.4 µM], ALOX15 inhib 7%[11.4 µM], ERK AVP inh 4%[11.5 µM] and Hsp90 Hop PPI -8%[11 µM].
`O=C(COc1ccccc1Cl)Nc1ccc(Cl)cn1` gave Tau fil binding 3%, Luciferase inh 16µM*, ALOX15 inhib -18%, ERK AVP inh 32% and Hsp90 Hop PPI inconclusive.
Screening Cc1cc2nn(-c3ccccc3)nc2cc1NC(=O)c1cccs1 returned Tau fil binding 71%, Luciferase inh 16µM*, ALOX15 inhib 0%, Bst PK mod 2.3*, ERK AVP inh -5% and Hsp90 Hop PPI 3%.
COc1ccc(-c2cc(OC)c3c(C)oc(C)c3c(=O)c2)cc1OC was read as Tau fil binding 25µM*, Luciferase inh 1%, ALOX15 inhib -23%, Bst PK mod >57, ERK AVP inh inconclusive and Hsp90 Hop PPI -11%.
Screening COc1ccc(NC(=O)N2CCC3(CC2)CCN(S(C)(=O)=O)CC3)cc1 returned Tau fil binding -14%, Luciferase inh -1%[11.4 µM], ALOX15 inhib 0%, ERK AVP inh -1% and Hsp90 Hop PPI -2%.
Cn1c(=O)n(CCc2ccccc2)c(=O)c2c1nc1n2CCCN1Cc1ccccc1 was read as Tau fil binding -13%, Luciferase inh 3%, ALOX15 inhib inconclusive, Bst PK mod >57, ERK AVP inh inconclusive and Hsp90 Hop PPI -3%.
Screening COC(=O)CSc1nsc(SCC(=O)OC)c1C#N returned Tau fil binding -1%, Luciferase inh 0%, ALOX15 inhib -3%, Bst PK mod >57, ERK AVP inh 16µM* and Hsp90 Hop PPI 4%.
For O=c1cc(-c2ccccc2O)oc2c(O)c(O)ccc12 the results were Tau fil binding 40µM*, Luciferase inh -22%[11.4 µM], ALOX15 inhib inconclusive, ERK AVP inh -4% and Hsp90 Hop PPI -22%.

Bioassay records: PubChem BioAssay, National Center for Advancing Translational Sciences (NCATS)
